Source: PubChem BioAssay
Shown are actives, neighbours in structure and some others; about 10% of the full set was active somewhere.
3T3 cytotox: Cytotoxic Profiling in NIH 3T3 Cell Line of Diverse Libraries Using Quantitative High-Throughput Screening. NIH 3T3 viability, CellTiter-Glo ATP luminescence, 48-72 h. AID 1345082, 2018. 4.3% of 94,000 active. Potency, µM (highest dose often 96.7 µM), actives largely listed as inhibitors; also: nearly all actives have a fitted effect of over 55% in size
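Cells were seeded at 400 per well, treated with pin-transferred compound, and kept 48 or 72 hr at 37 °C before CellTiter-Glo addition and luminescence imaging of cellular ATP.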
GPT2 inhibitor: Primary qHTS assay for inhibitors of Glutamate pyruvate transaminase 2 (GPT2); Alanine aminotransferase 2 (Homo sapiens), Q8TD30; Recombinant GPT2, coupled pyruvate oxidase/HRP Amplex Red fluorescence; Potency, µM (highest dose often 57.7 µM), usual class: inhibitors; 0.25% of 100,000 active; also: nearly all actives have a fitted effect of over 60% in size
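Fluorescence read-out: pyruvate from GPT2 turnover coupled to pyruvate oxidase, HRP and Amplex Red (0.2mM ThPP, 0.2U/mL PO and HRP, 50uM Amplex final). Substrates 250uM a-KG, 2mM L-alanine; enzyme 10ng/uL; 30 min RT.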
FLuc inh: Firefly luciferase inhibition profiling of diverse chemical library using quantitative high-throughput screening; AID 1347043, 2019; Potency, µM (series often up to 115 µM), actives largely listed as inhibitors; purified P. pyralis luciferase, luminescence, biochemical; Luciferin 4-monooxygenase (Photinus pyralis), P08659; 2.5% of 76,000 active; also: nearly all actives have a fitted effect of over 65% in size
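Luminescence read by CCD imager after adding enzyme (10nM final) to wells holding compound, titrated in qHTS. Substrates 10uM each D-luciferin and ATP; buffer 50mM Tris acetate pH 7.5, 10mM Mg acetate, Tween-20, BSA.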
HEK293 tox: Cytotoxic Profiling in HEK 293 Cell Line of Diverse Libraries Using Quantitative High-Throughput Screening. HEK 293 viability, ATP luminescence (CellTiter-Glo), 48-72 h. Potency, µM (top dose mostly 115 µM), most hits filed as inhibitors. 6.6% of 94,000 active; also: nearly all actives have a fitted effect of over 60% in size
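HEK 293 seeded at 250 cells/well receive compound via pintool. After 48 or 72 hr at 37 degree Celsius, 5% CO2 and 95% humidity, CellTiter-Glo is dispensed and luminescence read following 10 min at room temperature.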
hNpr1 antagonist: Natriuretic polypeptide receptor (hNpr1) antagonism - Primary qHTS; Atrial natriuretic peptide receptor 1 (Homo sapiens), P16066; HEK293 hNpr1 GloSensor cGMP, ANP-stimulated luminescence; Potency, µM (series often up to 46.3 µM), actives largely listed as inhibitors; 1.6% of 76,000 active; AID 1347048, 2019; calls by dose curve; also: nearly all actives have a fitted effect of over 60% in size
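HEK293 cells stably expressing human Npr1 and cGMP GloSensor pGS-40F, loaded 2 h with 2% GloSensor reagent, given compound 30 min at room temperature. Luminescence read before and 20 min after 0.1 nM hNppA.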
A number is an active result. Unless noted, calls follow the shape of the dose curve; as a rule, active = well fitted curve in the direction sought with a large enough effect; inconclusive = small, poorly fitted or top-dose-only effect, or another doubt; inactive = no such curve, though single readings can be large; an effect the other way counts as inactive or inconclusive.

Screening CCN1CCN(CC(O)COc2cccc(CNCCc3cccc(C)n3)c2)CC1 (stereo not drawn) returned 3T3 cytotox inactive, GPT2 inhibitor inactive, FLuc inh inactive, HEK293 tox inconclusive and hNpr1 antagonist inactive.
Screening Cc1ccc(NC(=O)N2CCC(CCNC(=O)c3n[nH]c4ccccc34)CC2)cc1F returned 3T3 cytotox inconclusive, GPT2 inhibitor inactive, FLuc inh inconclusive, HEK293 tox 79.4µM and hNpr1 antagonist inactive.
For Cc1ccc(C(=O)N2CCC(C(=O)N3CCC(c4nc5ccncc5[nH]4)C3)CC2)cc1 (stereo not drawn) the results were 3T3 cytotox inactive, GPT2 inhibitor inactive and HEK293 tox inactive.
For COc1ncccc1-c1nc(-c2c(C)noc2C)cc2c1cc(-c1ccccc1)n2C the results were 3T3 cytotox 25.1µM, GPT2 inhibitor inactive, FLuc inh inactive, HEK293 tox 28.2µM and hNpr1 antagonist inactive.
`O=C(C1CCN([S+](=O)([O-])c2cccs2)CC1)N1CCCC1c1nc2ccncc2[nH]1` (stereo not drawn) gave 3T3 cytotox inactive, GPT2 inhibitor inactive and HEK293 tox inactive.
For COc1ccccc1-c1cnc(Nc2cc(F)cc(N3CCOCC3)c2)c2c1CCO2 the results were 3T3 cytotox inconclusive, GPT2 inhibitor inactive, FLuc inh inactive, HEK293 tox inconclusive and hNpr1 antagonist inactive.
`O=C1NCc2ccccc2CC12CCN(Cc1ccc(Oc3ccccc3)cc1)C2` (stereo not drawn) gave 3T3 cytotox 31.6µM, GPT2 inhibitor inactive and HEK293 tox inconclusive.
For Cc1cccc(OCC(=O)N2CCC3(CC2)NC(=O)N(c2ccc(F)cc2)N3)c1 the results were 3T3 cytotox inconclusive, GPT2 inhibitor inconclusive, FLuc inh inactive, HEK293 tox inconclusive and hNpr1 antagonist inactive.
`O=C(NCC(F)F)C1CN(c2cccc(Cl)c2)C(=O)N1` (stereo not drawn) gave 3T3 cytotox inactive, GPT2 inhibitor inactive, FLuc inh inactive, HEK293 tox inactive and hNpr1 antagonist inactive.
For CCCc1noc(-c2cn(C3CCN(C(=O)c4cccs4)CC3)nn2)n1 the results were 3T3 cytotox inactive, GPT2 inhibitor inactive, FLuc inh inactive, HEK293 tox inactive and hNpr1 antagonist inactive.
O=C(NC1CCCCC1)N1Cc2[nH]cnc2C[C@H]1c1nc(-c2ccccc2)no1 was read as 3T3 cytotox 28µM, GPT2 inhibitor inactive, FLuc inh 45µM, HEK293 tox inconclusive and hNpr1 antagonist inactive.
Screening COCCNC(=O)c1coc(COc2ccc3c(c2)C(c2cccc(F)c2)N(C(=O)C2CC2)CC3)n1 (stereo not drawn) returned 3T3 cytotox inconclusive, GPT2 inhibitor inactive, FLuc inh inactive, HEK293 tox inconclusive and hNpr1 antagonist inactive.
`C[S+](=O)([O-])N1CCC(Cn2ccc3c(N4CCOCC4)nc(-c4cccc5[nH]ncc45)cc32)CC1` gave 3T3 cytotox 10µM, GPT2 inhibitor inactive, FLuc inh inactive, HEK293 tox inconclusive and hNpr1 antagonist inactive.
Screening COc1ccc(Nc2ccnc(N3CCC(NC(=O)C4CCCC4)CC3)n2)cc1 returned 3T3 cytotox inconclusive, GPT2 inhibitor inactive and HEK293 tox 50.1µM.
Cc1cccc(-c2cccc(CN3CCC(NC(=O)c4ccc(Cl)cc4)CC3)c2)c1 was read as 3T3 cytotox inactive, GPT2 inhibitor inactive and HEK293 tox inactive.
Screening COc1ccc(CN2CCOc3nc(-c4cccc(C#N)c4)ncc3C2=O)cc1 returned 3T3 cytotox inconclusive, GPT2 inhibitor inactive, FLuc inh inactive, HEK293 tox 100µM and hNpr1 antagonist inactive.
O=C(Nc1ccc(Cl)cc1F)c1ccccc1O was read as GPT2 inhibitor inactive.
For CSc1cccc(NC(=O)Cn2c(-c3ccc(F)cc3)nc(C)c(CCO)c2=O)c1 the results were 3T3 cytotox inconclusive, GPT2 inhibitor inactive, FLuc inh inactive, HEK293 tox 31.6µM and hNpr1 antagonist inactive.
`COc1ccc(-c2ccc3ncc(Nc4cnccn4)n3n2)cc1OC` gave 3T3 cytotox 25µM, GPT2 inhibitor inconclusive, FLuc inh inactive, HEK293 tox inconclusive and hNpr1 antagonist inactive.
